The results in this text go back to PubChem BioAssay AID1259240 (Keith Lab, Institute of Cancer Science, University of …, 2017).

The structures appear in SMILES notation. Unmarked numbers belong to inactive results. Activity calls are given as the source filed them. Cut-off read from the data, not from the text of the source: active = fold change mostly below about -2 (no sharp cut-off); inactive = mostly above about -1.8.

This experiment in a line: modulation of TERT promoter-driven luciferase – cell-based, luciferase reporter, human, primary screen (AID 1259240). The conditions noted are these: A2780 TERT promoter luciferase reporter, 16 h; at 20 µM, fold versus average of vehicle-only wells unless noted.
As for `CC1N=C(c2ccccc2F)c2cc(Cl)ccc2N(Cc2cc(=O)n3ccccc3n2)C1=O` (centres undefined), the fold change was -1.26.
Turning to `CCOC(=O)C1CC2CCCN2C12C(=O)N(Cc1ccccc1)c1ccccc12` (centres undefined), the fold change is -1.82 [at 20 µM].
As to `CCN1CCN(c2ccc3nncn3n2)CC1`, the fold change is -1.39.
On the same count and under the same terms, the same measure for `Cc1nnc2ccc(N3CCN(C)CC3)nn12`: -1.19 [at 20 µM].
Regarding `Cc1oc(-c2ccccc2F)nc1CN1C(=O)CN=C(c2ccccc2)c2ccccc21`, the fold change is -1.14.
The same measure, in the same setting: the same measure for `N#Cc1cnn2c(C(F)(F)F)cc(-c3cccs3)nc12`: 1.09.
For `Clc1ccc(Cl)c2c1NC(c1cccnc1)C1CC=CC21` (centres undefined), the call was inactive.
Turning to `CC12CC(c3ccccc3O1)C(C(=O)OCc1ccccc1)C(=O)N2` (centres undefined), the fold change is -2.11 [at 20 µM] (active).
Still for that read-out and setting: the same measure for `Cc1cc(Cl)cc2c1NC(c1cccnc1)C1CC=CC21` (centres undefined): -2.25 (active).
